Assay results taken from PubChem BioAssay (NCI).
This is part of a sample that, as a whole, favours compounds with a hit. Of some 83,000 tested, about 20% had one in any assay.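 Note: values are percent growth. 100 is the growth of untreated cells, values between 100 and 0 indicate rising inhibition; between -100 and 0 indicates cell death.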 A number with no mark means an inactive call. Activity calls are given as the source filed them. How the source made its calls: active means growth percent below 10; inactive means the rest.

These molecules were tested on OVCAR-3 ovarian (assay: NCI-60 one-dose screen, 48 h (100 = growth as untreated, 0 = no growth, -100 = all killed)). Conditions: 10 µM unless noted.

Row | Structure (SMILES) | growth
1 | CCOC(=O)c1c(NC(=O)c2ccc(C(C)C)cc2)sc2c(CN(C)C)c(O)ccc12 | 96.1%
2 | CCOC(=O)c1cnc2ccccc2c1Cl | 106%
3 | CCN(CC)c1nc(SCc2ccccc2Cl)ncc1C | 109%
4 | O=C1Nc2ccc(I)cc2C1=O | 74.7%
5 | O=S(=O)(NCCNc1nccc(-c2c(-c3cccc(F)c3)nc3occn23)n1)c1ccc(Br)cc1 | 90.1%
6 | CC(C)c1ccc(COCc2cc(CN3CCCC3)c(O)c3ncccc23)cc1 | -34.2% (active)
7 | COc1ccc2cc(C(=O)c3coc4ccc(O)cc34)ccc2c1 | 100%
8 | O=C(CI)NC1Oc2ccccc2-c2oc(=O)c(-c3ccccc3)cc21 (stereo unspecified) | -95.1% (active)
9 | Cc1ccc(-n2c(=S)[nH]c3sc4c(c3c2=O)CCC(=O)C4)cc1 | 4.02% (active)
10 | C=CCn1c(SCC(=O)Nc2ccc(C(=O)/C=C/c3cc4cc(OC)ccc4nc3Cl)cc2)nnc1-c1ccc(Br)cc1 | 97.4%
11 | COc1cccc(/C=C/C(=O)c2cc3c(N)c(C(=O)Nc4ccccc4)sc3nc2C)c1 | -26.5% (active)
12 | O=C1C(Cl)=C(Oc2ccccc2)C(=O)c2ccccc21 | 16%
13 | CC(C)OC(=O)c1ccc2[nH]c(O)c(C(=Nc3ccc(N(C)C(=O)CN4CCN(C)CC4)cc3)c3ccccc3)c2c1 | -75.7% (active)
14 | N#CC1C=CN(CC(N)=O)c2ccc3cccnc3c21 (stereo unspecified) | 109%
15 | S=C(Nc1ccc(-c2nc(N3CCOCC3)c3cccn3n2)cc1)Nc1cccnc1 | 39.6%
16 | Cc1cc2c(O)c(-c3cccc(Cl)c3)c3sc(=O)oc3c2cc1C | 18.6%
17 | COC(=O)[C@H]1CCCN1C[C@@H](O)CN1C(=O)/C(=C\c2cc(OC)c(OC)c(OC)c2)c2ccccc21 | 105%
18 | CS(=O)(=O)Nc1cc(-c2ccc3ncnc(Nc4c(Cl)ccc5c4OCO5)c3c2)cnc1Cl | -64.5% (active)
19 | COc1ccc(C(=S)N2CCN(c3ccccc3Cl)CC2)cc1OC | 104%
20 | CC(C)N1CN2C(=S)NC3C2N(C1)C(=S)N3C (stereo unspecified) | 103%

Row | Structure (SMILES) | growth
21 | O=C(c1ccc(-c2nc(CSc3nc4ccccc4s3)no2)cc1)N1CCSCC1 | 78.8%
22 | O=Nc1c(-c2c(O)[nH]c3ncccc23)[nH]c2ccccc12 | 69.3%
23 | O=C(CSc1nnc2n1S(=O)(=O)c1ccccc1N2c1ccccc1)Nc1nc2ccc(F)cc2s1 | 106%
24 | O=C1/C(=C/c2ccccc2Br)COc2ccc(O)c(O)c21 | 8.7% (active)
25 | CCOC(=O)C(=Cc1cccc(Br)c1)C(=O)OCC | 15.6%
26 | COC(C(=O)[C@@H](O)[C@@H](C)O)[C@@H]1Cc2cc3cc(O[C@H]4C[C@@H](O[C@H]5C[C@@H](O)[C@H](O)C(C)O5)[C@H](O)C(C)O4)cc(O)c3c(O)c2C(=O)[C@H]1O[C@H]1C[C@@H](O[C@H]2C[C@@H](O[C@H]3C[C@@H](OC)[C@H](O)C(C)O3)[C@@H](O)C(C)O2)[C@H](O)C(C)O1 (stereo partly specified) | 61%
27 | Cc1ccc(-c2cc(-c3ccc(Cl)cc3)nc(NC(=O)c3cccnc3)n2)cc1 | 115%
28 | Fc1cccc(CNc2c3ccccc3nc3ccccc23)c1F | 86.1%
29 | CN(C)CC(=O)Nc1ccc2ncnc(Nc3ccc(Oc4cccc(C(F)(F)F)c4)c(Cl)c3)c2c1 | 42.5%
30 | Cc1cc(N)c2cc(NC(=O)/C=C\c3ccccc3Cl)ccc2n1 | -90.2% (active)
31 | N#CC1=C(N)Oc2c(sc3c(F)cccc23)C1c1ccc(F)cc1 (stereo unspecified) | 10.9%
32 | C/C(=C(/c1ccc(Cl)cc1)c1ccc(OCCN2CCCC2)cc1)c1ccc(Cl)cc1 | 88.3%
33 | COC(=O)c1ccc2c(c1)C(=O)c1c-2n(CCCN)c(=O)c2cc([N+](=O)[O-])ccc12 | -93.2% (active)
34 | CS(=O)(=O)C1=CN(CCO)C(=O)N2CCCN=C12 | 105%
35 | O=C1Nc2ccccc2[C@]12CC(c1ccccc1)=NN2 | 27.7%
36 | O=C(Cn1c(=O)sc2nc3ccccc3nc21)Nc1ncc(Cc2cccc(Cl)c2Cl)s1 | 111%
37 | O=C(N/N=C/c1ccc(F)cc1)c1ccc(C(F)(F)F)nc1Nc1cccc(C(F)(F)F)c1 | -7.4% (active)
38 | COC(=O)[C@]1(C)CCC[C@]2(C)[C@H]3C[C@H]4C(C(C)C)=C[C@]3(CC[C@H]21)[C@H]1[C@@H]4[C@@H](OCCC#N)CC[C@@H]1OCCC#N | 22.7%
39 | CN(C)c1ccc(Nc2cc(-c3cccc(OC(F)(F)F)c3)nc3ccc(N4CCCC4)cc23)cc1 | -49.7% (active)
40 | CCn1c(=S)sc2c(Nc3ccc(F)cc3)nc(-c3cccnc3)nc21 | 78.7%

The molecules below were run on HS 578T breast in the same assay as above. Conditions: 10 µM unless noted.

Row | Structure (SMILES) | growth
41 | CCOC(=O)c1c(NC(=O)c2ccc(C(C)C)cc2)sc2c(CN(C)C)c(O)ccc12 | 86.2%
42 | CCOC(=O)c1cnc2ccccc2c1Cl | 92.9%
43 | CCN(CC)c1nc(SCc2ccccc2Cl)ncc1C | 124%
44 | O=S(=O)(NCCNc1nccc(-c2c(-c3cccc(F)c3)nc3occn23)n1)c1ccc(Br)cc1 | 74.6%
45 | COc1ccc2cc(C(=O)c3coc4ccc(O)cc34)ccc2c1 | 112%
46 | O=C(CI)NC1Oc2ccccc2-c2oc(=O)c(-c3ccccc3)cc21 (stereo unspecified) | 44.3%
47 | Cc1ccc(-n2c(=S)[nH]c3sc4c(c3c2=O)CCC(=O)C4)cc1 | 34.3%
48 | COc1cccc(/C=C/C(=O)c2cc3c(N)c(C(=O)Nc4ccccc4)sc3nc2C)c1 | 24.6%
49 | O=C1C(Cl)=C(Oc2ccccc2)C(=O)c2ccccc21 | 31.6%
50 | CC(C)OC(=O)c1ccc2[nH]c(O)c(C(=Nc3ccc(N(C)C(=O)CN4CCN(C)CC4)cc3)c3ccccc3)c2c1 | -7.07% (active)
51 | N#CC1C=CN(CC(N)=O)c2ccc3cccnc3c21 (stereo unspecified) | 96.2%
52 | S=C(Nc1ccc(-c2nc(N3CCOCC3)c3cccn3n2)cc1)Nc1cccnc1 | 12.8%
53 | Cc1cc2c(O)c(-c3cccc(Cl)c3)c3sc(=O)oc3c2cc1C | 48.2%
54 | COC(=O)[C@H]1CCCN1C[C@@H](O)CN1C(=O)/C(=C\c2cc(OC)c(OC)c(OC)c2)c2ccccc21 | 99.6%
55 | CS(=O)(=O)Nc1cc(-c2ccc3ncnc(Nc4c(Cl)ccc5c4OCO5)c3c2)cnc1Cl | -16.2% (active)
56 | COc1ccc(C(=S)N2CCN(c3ccccc3Cl)CC2)cc1OC | 99.4%
57 | CC(C)N1CN2C(=S)NC3C2N(C1)C(=S)N3C (stereo unspecified) | 95.6%
58 | O=C(c1ccc(-c2nc(CSc3nc4ccccc4s3)no2)cc1)N1CCSCC1 | 106%

Row | Structure (SMILES) | growth
59 | O=Nc1c(-c2c(O)[nH]c3ncccc23)[nH]c2ccccc12 | -9.72% (active)
60 | O=C(CSc1nnc2n1S(=O)(=O)c1ccccc1N2c1ccccc1)Nc1nc2ccc(F)cc2s1 | 101%
61 | O=C1/C(=C/c2ccccc2Br)COc2ccc(O)c(O)c21 | 25.2%
62 | CCOC(=O)C(=Cc1cccc(Br)c1)C(=O)OCC | 25.6%
63 | COC(C(=O)[C@@H](O)[C@@H](C)O)[C@@H]1Cc2cc3cc(O[C@H]4C[C@@H](O[C@H]5C[C@@H](O)[C@H](O)C(C)O5)[C@H](O)C(C)O4)cc(O)c3c(O)c2C(=O)[C@H]1O[C@H]1C[C@@H](O[C@H]2C[C@@H](O[C@H]3C[C@@H](OC)[C@H](O)C(C)O3)[C@@H](O)C(C)O2)[C@H](O)C(C)O1 (stereo partly specified) | 46.2%
64 | Cc1ccc(-c2cc(-c3ccc(Cl)cc3)nc(NC(=O)c3cccnc3)n2)cc1 | 103%
65 | Fc1cccc(CNc2c3ccccc3nc3ccccc23)c1F | 87%
66 | Cc1cc(N)c2cc(NC(=O)/C=C\c3ccccc3Cl)ccc2n1 | -72.3% (active)
67 | N#CC1=C(N)Oc2c(sc3c(F)cccc23)C1c1ccc(F)cc1 (stereo unspecified) | 24.6%
68 | C/C(=C(/c1ccc(Cl)cc1)c1ccc(OCCN2CCCC2)cc1)c1ccc(Cl)cc1 | 90.9%
69 | COC(=O)c1ccc2c(c1)C(=O)c1c-2n(CCCN)c(=O)c2cc([N+](=O)[O-])ccc12 | -71% (active)
70 | CS(=O)(=O)C1=CN(CCO)C(=O)N2CCCN=C12 | 97%
71 | O=C1Nc2ccccc2[C@]12CC(c1ccccc1)=NN2 | 58.4%
72 | O=C(Cn1c(=O)sc2nc3ccccc3nc21)Nc1ncc(Cc2cccc(Cl)c2Cl)s1 | 90.2%
73 | O=C(N/N=C/c1ccc(F)cc1)c1ccc(C(F)(F)F)nc1Nc1cccc(C(F)(F)F)c1 | -5.72% (active)
74 | COC(=O)[C@]1(C)CCC[C@]2(C)[C@H]3C[C@H]4C(C(C)C)=C[C@]3(CC[C@H]21)[C@H]1[C@@H]4[C@@H](OCCC#N)CC[C@@H]1OCCC#N | 59.4%
75 | CN(C)c1ccc(Nc2cc(-c3cccc(OC(F)(F)F)c3)nc3ccc(N4CCCC4)cc23)cc1 | -1.71% (active)
76 | CCn1c(=S)sc2c(Nc3ccc(F)cc3)nc(-c3cccnc3)nc21 | 49%
